# Cycloheximide cs – affects cycloheximide protein synthesis inhibition readout, counter-screen | cell reporter, cycloheximide protein synthesis inhibition counterscreen | max response, % | actives 12% (n = 300,000); in the data active means max response mostly above about 13%, no sharp cut-off; inactive means mostly below about 14%; further: read at 38.3 µM for the half of the compounds with a filed dose
# LASV entry inh – inhibitors of Lassa virus binding or cell entry; Lassa virus pseudotype entry inhibition, cell reporter; Potency, µM (doses to about 37.9 µM), most hits filed as inhibitors; actives 1.2% (n = 300,000); calls by dose curve; tested in HEK293 cells; further: nearly all actives have a fitted effect of over 50% in size
# AMA1 RON2 block – disrupts binding of P. falciparum AMA1 to RON2; actives 0.2% (n = 360,000); AID 720542; AlphaScreen AMA1-biotinylated RON2 peptide binding; Potency, µM (titrated, usually from 58.2 µM), usual class: inhibitors; active means well fitted inhibition curve with a large enough effect; inconclusive means small, poorly fitted or top-dose-only effect; inactive means no such curve, though single readings can be large or run the other way; further: nearly all actives have a fitted effect of over 45% in size
#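 AMA1 (3D7) with his tag at 25 nM final met compounds first, then biotinylated RON2 peptide at 25 nM; detection used donor plus acceptor beads, 10 µg/mL apiece, read by AlphaScreen after 30 min at room temperature.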
# Shiga toxin inh – blocks Shiga toxin action in Vero cells | Vero cells, Shiga toxin protein synthesis inhibition reporter | actives 9.2% (n = 290,000) | AID 2315 | inhibition, % at 38.7 µM; in the data active means inhibition mostly above about 28%, no sharp cut-off; inactive means mostly below about 43%
# MARV entry inh – blocks Marburg virus binding to or entry into cells | Marburg virus pseudotyped entry inhibition, cell reporter | Potency, µM (titrated, usually from 37.8 µM), hits mostly inhibitors | actives 1.8% (n = 300,000) | AID 540276; calls by dose curve; tested in HEK293 cells
# Numbers stand for hits; - = inactive; ? = inconclusive; . = no result given; [ ] = another dose, or the depositor's remark. Shown is part of a subset that was picked to be rich in hits.
SMILES,Cycloheximide cs,LASV entry inh,AMA1 RON2 block,Shiga toxin inh,MARV entry inh
C#C[C@]1(O)CC[C@H]2[C@@H]3CCC4=Cc5oncc5C[C@]4(C)[C@H]3CC[C@@]21C,.,.,-,.,.
O=C(c1cc2ccccc2o1)N1CCCC1,-,.,-,-,.
Cc1ccccc1C(=O)NC(=S)Nc1ccccc1C(=O)O,-,-,-,-,-
Fc1cccc(/C=N/Nc2nncc3ccccc23)c1,57,.,-,85,.
O=C1NC(=S)N(c2ccc(F)cc2)C(=O)/C1=C/c1ccccc1O,12,.,-,-,.
CCO[C@H]1OC(C(=O)N2CCCCCCC2)=C[C@@H](C)[C@@H]1CCCO,-,.,-,-,.
CCOC(=O)Cc1c(C)nc2c(-c3cccc(Br)c3)c[nH]n2c1=O,-,16µM,-,-,?
Cc1cccc(OCCNc2ccc(C(F)(F)F)cc2[N+](=O)[O-])c1,9.3,?,-[2.32 µM],-,-
O=C(NNC1=NCCCCC1)Nc1ccc(Cl)cc1,23,-,-,-,-
c1ccc(CSc2nnc3c(n2)OC(c2ccco2)Nc2ccccc2-3)cc1 (stereo not given),26.0,?,-,86.3,-
CC1(C)CC(=O)c2c(Cc3ccccc3)noc2C1,-,-,-,-,-
COc1ccc(-c2cc(CNc3nc(NC(C)C)nc4cc(-c5ccccc5)sc34)on2)cc1,.,.,-,.,.
CC(C)(C)OC(=O)N1CCN(C(=O)c2ncn(Cc3ccccc3)c2C(=O)N2CCN(C(=O)OC(C)(C)C)CC2)CC1,.,.,-,.,.
COc1ccc(C(=O)NC(=S)NC2CCSC2=O)cc1 (stereo not given),-,-,-,27,-
Cc1ccc(-c2nc3ccccc3[nH]2)cc1NC(=O)c1ccco1,22,-,-,-,-
CC(C)CCn1c(SCC(=O)NC2CCS(=O)(=O)C2)nc2cc(Cl)ccc2c1=O (stereo not given),.,-,-,.,-
Cc1ccc(SCC(=O)NCc2ccccc2)cc1,21,.,-,71,.
COc1ccccc1Cc1c(-c2ccco2)nc2cc(C)c(Br)c(C)n12,.,.,-,.,.
COc1ccc(OC)c(NC(=O)CSc2n[nH]c(-c3ccccc3Cl)n2)c1,.,-,.,.,.
O=C(NC(=S)NCCC1=CCCCC1)c1ccco1,36.8,-,-,106.7,?
Cc1ccccc1NS(=O)(=O)c1cc(C(=O)NCc2ccco2)ccc1C,-,1.6µM,-,-,-
CC(=O)Nc1ccc(C(=O)N/N=C(\C)CC(=O)Nc2ccc(OCc3ccccc3)cc2)cc1,18.5,-,-[11.6 µM],-,?
CCCCNC(=O)C1(C)CCCCN1C(=O)c1c(C)noc1C (stereo not given),.,.,-,.,.
NNC(=O)c1ccc(COc2cccc3cccnc23)cc1,32.1,-,-,-,-
COC(=O)COc1ccc(C(=O)OC)cc1,-,-,-,-,?
SMILES,Cycloheximide cs,LASV entry inh,AMA1 RON2 block,Shiga toxin inh,MARV entry inh
COc1ccc(C(=O)N=c2sccn2C)cc1,33.2,-,-,70.7,?
Cc1ccc(-c2nc3ccccc3[nH]2)cc1NC(=O)c1sc2cc(Cl)ccc2c1Cl,20,-,-,-,-
Cc1csc(SCC(=O)N(C)C2CCS(=O)(=O)C2)n1 (stereo not given),.,-,-,.,-
COc1ccc2nc(NNC(=O)c3cc(=O)c4ccccc4o3)sc2c1,43.2,.,-,65.7,.
O=C(CSc1nnc(-c2ccco2)n1Cc1ccccc1)OC1CCCCC1,24,-,-,84,?
O=C(CSc1ccc(-c2cccc([N+](=O)[O-])c2)nn1)N1CCCCC1,-,-,-,-,-
COc1cc(/C=C(\C#N)c2nc3ccccc3n2C)cc(OC)c1O,-,-,-,-,?
C[C@@H]1Cn2cnc(C(=O)N[C@@H](Cc3c[nH]c4ccccc34)C(=O)OC(C)(C)C)c2C(=O)N1,.,.,-,.,.
CCCn1c(-c2ccc(F)cc2)cnc1SCC(=O)O,-,-,-,-,-
COC1=C(OC)CC2=C(CCN=C2/C(=N\O)C2CCC(OC)C(OC)C2)C1 (stereo not given),.,.,.,.,-
COC(=O)c1ccc(N/N=C/c2cc([N+](=O)[O-])cc(OC)c2O)cc1,-,-,-,-,?
COc1cc(C(=O)NCC(c2cccs2)N2CCOCC2)cc(Br)c1OCc1ccccc1 (stereo not given),.,.,-,.,.
COc1ccc(CNc2ncnc3c2cnn3-c2ccc(Cl)cc2)cc1,.,-,.,.,.
NCCC(=O)N1c2ccccc2Sc2ccc(Cl)cc21,-,.,-,-,.
CCC(C)NC(=O)C1CCC(=O)N1CCc1ccccc1 (stereo not given),-,-,-,-,-
Cc1cc(C)nc(NS(=O)(=O)c2ccc(NC(=O)C3COc4ccccc4O3)cc2)n1 (stereo not given),-,-,-,-,-
CCOC(=O)c1nnn2c1nc(N1CCOCC1)c1ccccc12,-,-,-,-,-
S=C(NCCc1ccccc1)Nc1ccc(N2CCCCC2)cc1,20,.,-,-,.
COc1ccc(-c2csc(NC(=O)c3ccc(OCC(=O)N4CCOCC4)c(OC)c3)n2)cc1OC,-,?,-,-,11.2µM
Cc1cc(CNCc2cn(C)nc2-c2ccc(Oc3ccccc3)cc2)on1,17,?,-,-,-
CC(/C=C/c1ccco1)=N/NC(=O)c1ccccc1Cl,26,-,-,-,?
CC(=O)c1ccc(NC(=O)c2cc(CC(C)C)nc3ccccc23)cc1,48,.,-,82,.
CCOc1ccccc1NC(=O)Nn1cnnc1,-,-,-,-,-
CCC12CC1(C(=O)OC)C(=O)N1CCc3c([nH]c4ccccc34)C12 (stereo not given),.,.,-,.,.
COc1ccc(NC(=O)CN2CCCN(S(=O)(=O)c3ccc(Br)cc3)CC2)c(OC)c1,.,-,.,.,-
SMILES,Cycloheximide cs,LASV entry inh,AMA1 RON2 block,Shiga toxin inh,MARV entry inh
O=C(NC1CCCC1)c1cc(COc2ccc3ncccc3c2)on1,-,.,-,-,.
Cc1ccc(C)c(Cn2c(=O)n(CCCC(=O)NCc3ccc4c(c3)OCO4)c(=O)c3sccc32)c1,.,-,.,.,?
CCCNC(=O)NS(=O)(=O)c1ccc(Cl)cc1,-,-,-,-,-
O=C(NCc1cn2ccccc2n1)c1ccco1,24.7,.,-,-,.
Cc1cnc(C(=O)OCC(=O)c2csc(N3CCCCC3)n2)cn1,50.6,-,-,-,-
O=C(O)Cn1cc(/C=C2/SC(=O)N(CC(=O)N3CCCCCC3)C2=O)c2ccccc21,-,-,-,-,?
FC(F)(F)c1cnc(N2CCCN(C(=S)Nc3ccccc3)CC2)c(Cl)c1,-,?,-,-,?
NNC(=O)c1sc(-c2ccc(Cl)cc2)cc1N,44.5,-,-,65.9,?
CCc1ccc(CCC(=O)Nc2ccc(Cl)cc2)o1,18,.,-,-,.
CCc1nc2ccc(C(=O)O)cc2nc1CC,91.1,14.6µM,-[2.32 µM],90.7,2µM
CCN(CC)S(=O)(=O)c1cccc(C(=O)NC(C(=O)NNC(=O)c2ccccc2F)C(C)C)c1 (stereo not given),.,-,-,.,-
S=C(Nc1ccc(Cl)cc1)N1CCCCC1,13,-,-,-,-
COc1ccc(OC)c2sc(NC(=O)C3=COCCO3)nc12,-,.,-,-,.
C=CCNC(=O)c1sc(-c2ccccc2)nc1C,17,-,-,42,-
Cn1cccc1/C=C1\CCc2ccccc2C1=O,-,?,14µM,-,?
CCN(CC)CCC(c1ccc(N(C)C)cc1)c1c(OC)cc(OC)c2c1OC(=O)CC2c1ccc(N(C)C)cc1 (stereo not given),-,.,.,-,.
ON=C1c2cc(OCCN3CCCCC3)ccc2-c2ccc(OCCN3CCCCC3)cc21,-,?,-,-,3.2µM
